The values that follow come from PubChem BioAssay (EPA / NIEHS).

Several values for one entry are separate records, joined by “and”; a condition that tells them apart may be missing. Equal entries are not always repeated. Activity calls are given as the source filed them. The calls were made as follows: active = hit-call score of the fitted dose curve at least 0.9, where 1 is the maximum; inactive = score below 0.9.

The nature of experiment [1]: BSK_BT_PBMCCytotoxicity: PBMC Cytotoxicity Assessment in the BioMAP Diversity Plus: BT Assay (AID 2284225).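 Also: PBMC viability measured by Alamar Blue dye reduction fluorescence.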 To be noted: primary human B cells with PBMC. The procedure, abridged: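 Viability by Alamar Blue reduction (6 h, ex/em 546/580 nm) after 90 h culture of SEB/TSST-1-activated PBMC (20 ng/mL each) given compound 1 h before activation. DMSO served as baseline for curve fitting.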

Read-out in experiment [2]: Secreted IgG (sIgG), gene 3500
The experiment can be described thus: BSK_BT_sIgG: BioMAP Diversity Plus: BT Assay for Secreted IgG (sIgG) Biomarker Activity (AID 2284226). The note with it: primary human B cells with PBMC. The essentials: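 Cells (B cells with peripheral blood mononuclear cells) are dosed, cultured 24 h, then supernatant IgG is measured by ELISA. DMSO serves as negative control; curves are fitted for signal increase.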

The nature of experiment [3]: BSK_BT_Bcell_Proliferation: Viability Assessment in the BioMAP Diversity Plus: BT Assay for B cell Proliferation (AID 2284227). The note with it: primary human B cells with PBMC. The procedure, abridged: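 Using a human primary B cell–PBMC co-culture, the assay measures total protein by sulforhodamine B absorbance as a gauge of proliferation after 72 h. Analysis followed the positive fitting direction with DMSO as baseline.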

Read-out in experiment [4]: Interleukin 6 (IL6), IL6 (gene 3569)
The experiment can be described thus: BSK_BT_xIL6: BioMAP Diversity Plus: BT Assay for Interleukin 6 (IL6) Biomarker Activity (AID 2284228). The note with it: primary human B cells with PBMC. The essentials: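 B cells and peripheral blood mononuclear cells (human primary co-culture) were dosed with chemical, and after 24 h IL-6 released into the medium was measured by Luminex xMAP. Responses were analysed as gain of signal over DMSO control.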

Read-out in experiment [5]: Interleukin 17A (IL17A), IL17A (gene 3605)
The experiment can be described thus: BSK_BT_xIL17A: BioMAP Diversity Plus: BT Assay for Interleukin 17A (IL17A) Biomarker Activity (AID 2284229). To be noted: primary human B cells with PBMC. The essentials: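 Secreted IL-17A was the measured endpoint, read by Luminex xMAP multiplex in supernatants of a human B cell/PBMC co-culture harvested 24 h after chemical dosing. Signal increase relative to DMSO defined activity.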

Read-out in experiment [6]: Tumor necrosis factor (Homo sapiens) (UniProt P01375)
The experiment can be described thus: BSK_BT_xTNFa: BioMAP Diversity Plus: BT Assay for Tumor necrosis factor alpha (TNF-alpha) Biomarker Activity (AID 2284230). To be noted: primary human B cells with PBMC. The procedure, abridged:
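Endpoint derived in the positive direction versus DMSO vehicle. Cells: B cells together with PBMC, exposed 24 h before TNF-alpha in the medium was read on the Luminex xMAP platform.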

Read-out in experiment [7]: Vascular cell adhesion molecule 1 (VCAM1), VCAM1 (gene 7412)
As to the kind of experiment: BSK_MyoF_VCAM1: BioMAP Diversity Plus: MyoF Assay for Vascular cell adhesion molecule 1 (VCAM1) Biomarker Activity (AID 2284231). The note with it: primary human lung fibroblasts. The essentials: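 ELISA read-out of VCAM-1 on human lung fibroblasts 24 h after chemical treatment, with positive-direction curve fitting relative to DMSO controls. Parallel cultures were stained with sulforhodamine B for total protein to flag overt cytotoxicity.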

Chain of Tumor necrosis factor (Homo sapiens) (P01375 whole entry, looked up): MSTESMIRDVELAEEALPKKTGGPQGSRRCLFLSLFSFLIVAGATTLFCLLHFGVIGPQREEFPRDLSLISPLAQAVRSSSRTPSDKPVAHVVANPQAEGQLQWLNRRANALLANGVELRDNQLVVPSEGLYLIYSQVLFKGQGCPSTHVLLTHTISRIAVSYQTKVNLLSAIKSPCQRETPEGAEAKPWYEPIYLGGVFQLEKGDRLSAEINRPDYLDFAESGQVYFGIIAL

For the compound `C=CC/C=C/C/C=C/C/C=C/C`, the outcome in experiment [1], in experiment [2], in experiment [3], in experiment [4], in experiment [5] and in experiment [6] was inactive. The outcome in experiment [7] was inactive.

With `CCN(CC)c1ccc2c(C)cc(=O)oc2c1`, the result in experiment [1], in experiment [3], in experiment [5], in experiment [6] and in experiment [7] was inactive. For the same compound, the AC50 was 28.3 µM (active) in experiment [2] and 10.9 µM (active) in experiment [4].

As to `OCCCC(F)(F)C(F)(F)C(F)(F)C(F)(F)C(F)(F)C(F)(F)C(F)(F)F`, the half-maximal activity concentration (AC50) in experiment [1] is 20.4 µM (active) and 20.1 µM (active); in experiment [2], 18.3 µM (active) and 48.6 µM (active); in experiment [3], 23.6 µM (active) and 20.6 µM (active); in experiment [4] it was 21 µM (active) and 25.9 µM (active); in experiment [5] it was 18.8 µM (active) and 36.4 µM (active); in experiment [6], 20.2 µM (active) and 23 µM (active). Further, the AC50 in experiment [7] was 51.2 µM (active) and 50.4 µM (active).

Take `CCc1ccc(C(c2ccc(CC)cc2)C(Cl)Cl)cc1`: the AC50 in experiment [1] is 31.1 µM (active); in experiment [2], 14.7 µM (active); in experiment [3] it was 31.7 µM (active); in experiment [4] it was 27.8 µM (active); in experiment [5], 28.8 µM (active); in experiment [6], 28.5 µM (active). Further, in experiment [7], the AC50 is 14.1 µM (active).

As to `OCCCC(F)(F)C(F)(F)C(F)(F)F`, the outcome in experiment [1], in experiment [2], in experiment [3], in experiment [4], in experiment [5] and in experiment [6] was inactive. The result in experiment [7] was inactive.

Consider `O=C(CC(=O)C(F)(F)C(F)(F)F)C(F)(F)F`, for which the result in experiment [1], in experiment [2], in experiment [3], in experiment [4], in experiment [5] and in experiment [6] was inactive. The outcome in experiment [7] was inactive.

In the case of `O=S(=O)(OCCOC(F)(F)F)C(F)(F)F`, the result in experiment [1], in experiment [2], in experiment [3], in experiment [4], in experiment [5] and in experiment [6] was inactive. Moreover, in experiment [7], the result was inactive.

For the compound `C=CC(=O)OCC(F)(F)C(F)(F)C(F)(F)C(F)(F)COC(=O)C=C`, the AC50 in experiment [1] is 11.3 µM (active) and 11.2 µM (active); in experiment [2], 10.5 µM (active) and 7.38 µM (active); in experiment [3], 13.7 µM (active) and 12 µM (active); in experiment [4] it was 12.3 µM (active) and 10.4 µM (active); in experiment [5], 7.14 µM (active) and 8.58 µM (active); in experiment [6], 9.76 µM (active) and 9.35 µM (active). For the same compound, in experiment [7], the AC50 was 9.29 µM (active) and 10.5 µM (active).

Regarding `Oc1ccc(Nc2ccccc2)cc1`, the AC50 is 16.7 µM (active) in experiment [1]; 13.4 µM (active) in experiment [2]; 22.5 µM (active) in experiment [3]; 20 µM (active) in experiment [4]; 14.3 µM (active) in experiment [5]; 30.1 µM (active) in experiment [6]. Also, in experiment [7], the outcome was inactive.

With `NC(=O)C(F)(F)C(F)(F)C(F)(F)C(F)(F)F`, the outcome in experiment [1], in experiment [2], in experiment [3], in experiment [4], in experiment [5] and in experiment [6] was inactive. For the same compound, in experiment [7], the outcome was inactive.

For `CCCCCCCCC(F)(F)C(F)(F)C(F)(F)C(F)(F)C(F)(F)C(F)(F)F`, the outcome in experiment [1], in experiment [2], in experiment [3], in experiment [4], in experiment [5] and in experiment [6] was inactive. For the same compound, the outcome in experiment [7] was inactive.

For `O=C(O)C=C(C(F)(F)F)C(F)(F)F`, the result in experiment [1], in experiment [4] and in experiment [5] was inactive. In addition, the AC50 in experiment [2] is 46 µM (active) and 43.1 µM (active); in experiment [3], 30 µM (active); in experiment [6], 30 µM (active) and 34.9 µM (active); in experiment [7] it was 21.8 µM (active) and 16.2 µM (active).

As for `Nc1ccc([N+](=O)[O-])cc1O`, the result in experiment [1], in experiment [2], in experiment [3], in experiment [4], in experiment [5] and in experiment [6] was inactive. Also, the outcome in experiment [7] was inactive.

For the compound `CCCCCCCCCCCCCCCC[N+](C)(C)Cc1ccccc1`, the half-maximal activity concentration (AC50) is 5.2 µM (active) in experiment [1]; 0.274 µM (active) in experiment [2]; 2.44 µM (active) in experiment [3]; 9.92 µM (active) in experiment [4]; 2.84 µM (active) in experiment [5]; 5.5 µM (active) in experiment [6]. Moreover, the AC50 in experiment [7] was 2.1 µM (active).

Turning to `FC(F)(F)C(F)(F)C(F)(F)C(F)(F)C(F)(F)C(F)(F)C(F)(F)Br`, the result in experiment [1], in experiment [2], in experiment [3], in experiment [4], in experiment [5] and in experiment [6] was inactive. For the same compound, the outcome in experiment [7] was inactive.

Take `O=C(O)C(F)(F)C(F)(F)C(F)(F)C(F)(F)C(F)(F)C(F)(F)C(F)(F)C(F)(F)C(F)(F)C(F)(F)C(F)(F)C(F)(F)C(F)(F)F`: the outcome in experiment [1], in experiment [2], in experiment [3], in experiment [4], in experiment [5] and in experiment [6] was inactive. The outcome in experiment [7] was inactive.

In the case of `O=C(Cl)C(F)(F)C(F)(F)C(F)(F)C(F)(F)C(F)(F)C(F)(F)C(F)(F)C(F)(F)F`, the result in experiment [1], in experiment [2], in experiment [3], in experiment [4], in experiment [5] and in experiment [6] was inactive. Further, the AC50 in experiment [7] was 27.2 µM (active) and 45.4 µM (active) and 44.1 µM (active).

For `CCCCOCCOCCOC(=O)CCCCC(=O)OCCOCCOCCCC`, the result in experiment [1], in experiment [2], in experiment [3], in experiment [4], in experiment [5] and in experiment [6] was inactive. Also, the result in experiment [7] was inactive.
